# Screening results from PubChem BioAssay.
# This excerpt belongs to a sample that is enriched for hits.
# miR122 inh: miR-122 suppressors via Renilla sensor increase, primary screen, cell-based, Huh7 psiCHECK-miR122, Renilla luciferase, single point | 48 h | activation, % at 12.5 µM | 0.14% of 340,000 active | AID 623901, 2012;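 active = mean activation of 30% or more, with every replicate also reaching 30%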;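 also: 0% = median of neutral control wells and 100% = median of positive control wells; higher luciferase signal means stronger suppression of miR-122 activity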
# * = called active by the depositor.
SMILES,miR122 inh
COc1cccc(C#Cc2ccc3c(c2)O[C@H](CN(C)C(=O)CN2CCOCC2)[C@H](C)CN([C@H](C)CO)S3(=O)=O)c1,4.3
C[C@@H]1CN([C@H](C)CO)C(=O)c2cc(-c3cccc(F)c3)cnc2O[C@H]1CN(C)Cc1cncnc1,-4.6
O=C(Nc1ccccc1)N1C[C@H]2[C@@H](c3ccccc31)[C@@H](CO)N2C(=O)c1ccccn1,-132.1
COc1ccc(OC)c(Nc2nc(N)nc(CCl)n2)c1,31.8*
COCC(=O)N(C)C[C@@H]1Oc2cc(-c3cccc(F)c3)ccc2S(=O)(=O)N([C@H](C)CO)C[C@@H]1C,-4.9
CNC(=O)C[C@@H]1CC[C@@H]2[C@@H](COc3ccc(NC(=O)c4ccccc4F)cc3C(=O)N2C)O1,53.3*
CO[C@@H]1CN(C)C(=O)c2ccc(NC(=O)c3ccccc3)cc2OC[C@H](C)N(C)C[C@@H]1C,-2.7
CC(C)CC#Cc1ccc2c(c1)O[C@H](CN(C)C(=O)c1ccccc1)[C@H](C)CN([C@H](C)CO)S2(=O)=O,42.4*
COCC#Cc1cnc2c(c1)C(=O)N([C@@H](C)CO)C[C@H](C)[C@H](CN(C)C(=O)Cc1ccccc1)O2,-0.1
COCC#Cc1cnc2c(c1)C(=O)N([C@H](C)CO)C[C@@H](C)[C@H](CN(C)C(=O)Nc1c(C)noc1C)O2,2.9
CN1C(=O)c2cc(NC(=O)NCc3ccccc3)ccc2OC[C@@H]2O[C@H](CC(=O)NCC3CCCCC3)CC[C@@H]21,-173.3
C[C@@H]1CN([C@H](C)CO)C(=O)c2cc(C#Cc3ccccn3)cnc2O[C@H]1CN(C)Cc1cncnc1,-0.2
C[C@@H]1CN([C@@H](C)CO)S(=O)(=O)c2ccc(C#Cc3ccncc3)cc2O[C@@H]1CN(C)C(=O)C1CCCCC1,18.9
COC(=O)C[C@@H]1CC[C@@H]2[C@@H](COc3ccc(NC(=O)Nc4cccc(C#N)c4)cc3C(=O)N2C)O1,47.8*
C[C@H]1CN([C@@H](C)CO)C(=O)c2cc(-c3ccccc3)cnc2O[C@@H]1CN(C)C(=O)Nc1ccccc1,4.9
C[C@H]1CN([C@@H](C)CO)C(=O)c2cc(C#CC3CC3)cnc2O[C@@H]1CN(C)C,3.7
COCC#Cc1cnc2c(c1)C(=O)N([C@H](C)CO)C[C@@H](C)[C@@H](CN(C)C(=O)Nc1ccc(OC)cc1)O2,0.0
CO[C@@H]1CN(C)C(=O)c2cc(NC(C)=O)ccc2OC[C@H](C)N(C(=O)CN(C)C)C[C@@H]1C,1.9
C[C@@H]1CN([C@@H](C)CO)S(=O)(=O)c2ccc(C#Cc3ccncc3)cc2O[C@@H]1CN(C)C(=O)Nc1ccc2c(c1)OCO2,43.2*
C[C@@H]1CN([C@@H](C)CO)S(=O)(=O)c2ccc(C#C[C@@H](C)O)cc2O[C@@H]1CN(C)C(=O)c1ccncc1,13.3
COc1ccc(NC(=O)N(C)C[C@H]2Oc3ncc(C4=CCCC4)cc3C(=O)N([C@@H](C)CO)C[C@@H]2C)cc1,1.7
CCCN(C)C[C@H]1Oc2cc(C#CCN(C)C)ccc2S(=O)(=O)N([C@@H](C)CO)C[C@H]1C,-3.9
CC(C)CC#Cc1cnc2c(c1)C(=O)N([C@H](C)CO)C[C@@H](C)[C@H](CN(C)Cc1ccc(F)cc1)O2,-5.4
C[C@@H]1CN([C@H](C)CO)S(=O)(=O)c2ccc(C#Cc3ccc(F)cc3)cc2O[C@@H]1CN(C)S(=O)(=O)c1cn(C)cn1,-47.3
CCCNC(=O)N(C)C[C@@H]1Oc2ncc(/C=C/c3ccccc3)cc2C(=O)N([C@@H](C)CO)C[C@H]1C,4.4
SMILES,miR122 inh
CCNC(=O)CCC(=O)Nc1cc(Cl)ccc1C,35.8*
COCC(=O)Nc1ccc2c(c1)C(=O)N(C)C[C@H](OC)[C@@H](C)CN(C(=O)COC)[C@@H](C)CO2,1.3
CC(C)C#Cc1ccc2c(c1)O[C@H](CN(C)C(=O)c1ccncc1)[C@H](C)CN([C@@H](C)CO)S2(=O)=O,39.5*
C[C@@H]1CN([C@H](C)CO)C(=O)c2cc(-c3cccnc3)cnc2O[C@H]1CN(C)C(=O)Nc1ccc(F)cc1,6.3
C[C@H]1CN([C@@H](C)CO)C(=O)c2cc(C#Cc3cccnc3)cnc2O[C@H]1CN(C)S(C)(=O)=O,-0.5
CCN(CC)CCOc1cccc(C(C)C)c1,35.8*
C[C@@H]1CN([C@H](C)CO)S(=O)(=O)c2ccc(-c3ccncc3)cc2O[C@H]1CN(C)Cc1ccccn1,-3.0
C[C@@H]1CN([C@@H](C)CO)C(=O)c2cc(C3=CCCCC3)cnc2O[C@H]1CN(C)Cc1ccccc1C(=O)O,1.8
C[C@H](CO)N1C[C@H](C)[C@H](CN(C)C(=O)C2CC2)Oc2cc(-c3ccncc3)ccc2S1(=O)=O,5.1
C[C@H](O)C#Cc1ccc2c(c1)O[C@@H](CN(C)Cc1cccnc1)[C@H](C)CN([C@@H](C)CO)S2(=O)=O,6.8
CCC(=O)Nc1ccc(S(=O)(=O)NCCc2ccccc2)cc1,-110.7
COCC(=O)N(C)C[C@@H]1Oc2cc(-c3ccccc3)ccc2S(=O)(=O)N([C@@H](C)CO)C[C@H]1C,4.5
CCCNC(=O)NC[C@@H]1[C@@H](c2ccc(C3=CCCC3)cc2)[C@H](CO)N1C(=O)CC,-342.9
C[C@@H]1CN([C@@H](C)CO)S(=O)(=O)c2ccc(C#Cc3ccncc3)cc2O[C@H]1CN(C)C(=O)C1CCCCC1,6.6
C[C@@H]1CN([C@@H](C)CO)C(=O)Cc2cc(NC(=O)C3CCCCC3)ccc2O[C@H]1CN(C)Cc1ccncc1,2.8
